Source: PubChem BioAssay AID1159580 (chemical genetic matrix, 2015)
Where “and” joins values, the source holds several entries; their conditions need not be identical. Identical values can stand only once. In all, about 5,500 compounds went through this assay and about 2,000 (36%) were called active. Not shown: some 18% with an inconclusive outcome. Rule as the data show it: active = normalized growth mostly below about 0.91 (no sharp cut-off); inconclusive = no clear call, values can overlap the other calls; inactive = mostly above about 0.92. This is one part of the list.

Experiment: chemical genetic growth profiling, strain panel (AID 1159580);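 also: tested at 20 µM; growth read once vehicle control cultures reached saturation at 30 °C; 1 = growth at the plate median or of vehicle wells; lower values mean less growth of the strain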
Conditions: growth OD

Measured: normalized growth

COc1ccc2[nH]cc(CCNC(C)=O)c2c1
inactive: S. cerevisiae deletion strains, locus YJR075W, strain HOC1, active compounds read low 1.07 | S. cerevisiae deletion strains, locus YKL009W, strain mrt4, active compounds read low 1.01 | S. cerevisiae deletion strains, locus YKL068W, active compounds read low 1.01 | S. cerevisiae deletion strains, locus YKL085W, strain MDH1 (second series), active compounds read low 1.01 | S. cerevisiae deletion strains, locus YKL085W, strain MDH1, active compounds read low 1.01 | S. cerevisiae deletion strains, locus YKL160W, strain elf1, active compounds read low 0.979 | S. cerevisiae deletion strains, locus YKL190W, strain CNB1, active compounds read low 1 | S. cerevisiae deletion strains, locus YKR001C, strain vps1, active compounds read low 1.03 | S. cerevisiae deletion strains, locus YKR026C, strain gcn3, active compounds read low 0.97 | S. cerevisiae deletion strains, locus YKR091W, strain srl3, active compounds read low 0.969 | S. cerevisiae deletion strains, locus YLL001W, strain dnm1, active compounds read low 0.971 | S. cerevisiae deletion strains, locus YLL026W, active compounds read low 0.979 | S. cerevisiae deletion strains, locus YLL041C, strain sdh2, active compounds read low 0.977 | S. cerevisiae deletion strains, locus YLR027C, strain aat2, active compounds read low 0.975 | S. cerevisiae deletion strains, locus YLR039C, strain RIC1, active compounds read low 1.04 | S. cerevisiae deletion strains, locus YLR058C, strain SHM2, active compounds read low 1.01 | S. cerevisiae deletion strains, locus YLR102C, strain apc9, active compounds read low 1.03 | S. cerevisiae deletion strains, locus YLR113W, strain HOG1, active compounds read low 1 | S. cerevisiae deletion strains, locus YLR221C, strain rsa3, active compounds read low 0.969 | S. cerevisiae deletion strains, locus YLR258W, strain gsy2, active compounds read low 0.973 | S. cerevisiae deletion strains, locus YLR262C, strain YPT6 (second series), active compounds read low 0.987 | S. cerevisiae deletion strains, locus YLR262C, strain YPT6, active compounds read low 1.02 | S. cerevisiae deletion strains, locus YLR268W, strain sec22, active compounds read low 1.03 | S. cerevisiae deletion strains, locus YLR320W, strain mms22, active compounds read low 0.955 | S. cerevisiae deletion strains, locus YLR330W, strain CHS5, active compounds read low 1.01 | S. cerevisiae deletion strains, locus YLR342W, strain FKS1 (second series), active compounds read low 1.01 | S. cerevisiae deletion strains, locus YLR342W, strain FKS1, active compounds read low 0.983 | S. cerevisiae deletion strains, locus YLR357W, strain rsc2, active compounds read low 0.93 | S. cerevisiae deletion strains, locus YLR370C, strain arc18, active compounds read low 0.974 | S. cerevisiae deletion strains, locus YLR371W, strain rom2, active compounds read low 1.02 | S. cerevisiae deletion strains, locus YLR384C, strain iki3, active compounds read low 0.951 | S. cerevisiae deletion strains, locus YLR418C, strain cdc73, active compounds read low 1.05 | S. cerevisiae deletion strains, locus YML016C, strain PPZ1, active compounds read low 1.01 | S. cerevisiae deletion strains, locus YML032C, strain rad52, active compounds read low 1.03 | S. cerevisiae deletion strains, locus YML120C, strain ndi1, active compounds read low 0.982 | S. cerevisiae deletion strains, locus YML124C, strain tub3, active compounds read low 1.02 | S. cerevisiae deletion strains, locus YMR058W, strain fet3, active compounds read low 0.974 | S. cerevisiae deletion strains, locus YMR078C, strain ctf18, active compounds read low 1.03 | S. cerevisiae deletion strains, locus YMR125W, strain sto1, active compounds read low 0.956 | S. cerevisiae deletion strains, locus YMR129W, active compounds read low 0.977 | S. cerevisiae deletion strains, locus YMR205C, strain PFK2, active compounds read low 0.979 | S. cerevisiae deletion strains, locus YMR223W, strain ubp8, active compounds read low 1.03 | S. cerevisiae deletion strains, locus YMR231W, strain pep5, active compounds read low 0.957 | S. cerevisiae deletion strains, locus YMR263W, strain SAP30, active compounds read low 1.01 | S. cerevisiae deletion strains, locus YMR307W, strain GAS1, active compounds read low 1.05 and 0.978 | S. cerevisiae deletion strains, locus YNL067W, strain RPL9B, active compounds read low 1.01 | S. cerevisiae deletion strains, locus YNL071W, strain lat1, active compounds read low 0.975 | S. cerevisiae deletion strains, locus YNL128W, strain TEP1, active compounds read low 1.02 | S. cerevisiae deletion strains, locus YNL153C, strain GIM3, active compounds read low 1.01 | S. cerevisiae deletion strains, locus YNL175C, strain NOP13, active compounds read low 1.02 | S. cerevisiae deletion strains, locus YNL183C, strain NPR1, active compounds read low 0.942 | S. cerevisiae deletion strains, locus YNL197C, strain WHI3, active compounds read low 1.01 | S. cerevisiae deletion strains, locus YNL209W, strain ssb2, active compounds read low 0.971 | S. cerevisiae deletion strains, locus YNL224C, strain SQS1, active compounds read low 1 | S. cerevisiae deletion strains, locus YNL233W, strain BNI4, active compounds read low 1.02 | S. cerevisiae deletion strains, locus YNL248C, strain rpa49, active compounds read low 0.968 | S. cerevisiae deletion strains, locus YNL250W, strain rad50, active compounds read low 1.04 | S. cerevisiae deletion strains, locus YNL271C, strain bni1, active compounds read low 1.05 | S. cerevisiae deletion strains, locus YNL298W, strain CLA4, active compounds read low 1.03 | S. cerevisiae deletion strains, locus YNL307C, strain MCK1, active compounds read low 1.04 | S. cerevisiae deletion strains, locus YNL322C, strain KRE1 (second series), active compounds read low 0.968 | S. cerevisiae deletion strains, locus YNL322C, strain KRE1, active compounds read low 1 | S. cerevisiae deletion strains, locus YNR049C, strain mso1, active compounds read low 0.972 | S. cerevisiae deletion strains, locus YNR052C, strain pop2, active compounds read low 1.03 | S. cerevisiae deletion strains, locus YOL006C, strain TOP1, active compounds read low 1.07 | S. cerevisiae deletion strains, locus YOL012C, strain htz1 1.19 | S. cerevisiae deletion strains, locus YOL147C, strain pex11, active compounds read low 1.02 | S. cerevisiae deletion strains, locus YOR001W, strain rrp6, active compounds read low 0.988 | S. cerevisiae deletion strains, locus YOR061W, strain CKA2, active compounds read low 1.01 | S. cerevisiae deletion strains, locus YOR069W, strain VPS5, active compounds read low 0.997 | S. cerevisiae deletion strains, locus YOR070C, strain gyp1, active compounds read low 0.988 | S. cerevisiae deletion strains, locus YOR080W, strain dia2, active compounds read low 0.972 | S. cerevisiae deletion strains, locus YOR083W, strain WHI5 (second series), active compounds read low 1.01 | S. cerevisiae deletion strains, locus YOR083W, strain WHI5, active compounds read low 0.98 | S. cerevisiae deletion strains, locus YOR106W, strain vam3, active compounds read low 0.982 | S. cerevisiae deletion strains, locus YOR136W, strain idh2, active compounds read low 1.04 | S. cerevisiae deletion strains, locus YOR144C, strain elg1, active compounds read low 1.02 | S. cerevisiae deletion strains, locus YOR184W, strain ser1, active compounds read low 1.04 | S. cerevisiae deletion strains, locus YOR231W, strain MKK1, active compounds read low 1.02 | S. cerevisiae deletion strains, locus YOR265W, strain rbl2, active compounds read low 0.984 | S. cerevisiae deletion strains, locus YOR270C, strain vph1, active compounds read low 0.966 | S. cerevisiae deletion strains, locus YOR290C, strain snf2, active compounds read low 0.972 | S. cerevisiae deletion strains, locus YOR316C, strain cot1, active compounds read low 1.03 | S. cerevisiae deletion strains, locus YPL051W, strain arl3, active compounds read low 0.967 | S. cerevisiae deletion strains, locus YPL055C, strain LGE1, active compounds read low 1.04 | S. cerevisiae deletion strains, locus YPL078C, strain atp4, active compounds read low 0.977 | S. cerevisiae deletion strains, locus YPL106C, strain sse1, active compounds read low 0.978 | S. cerevisiae deletion strains, locus YPL240C, strain hsp82, active compounds read low 0.977 | S. cerevisiae deletion strains, locus YPL241C, strain CIN2, active compounds read low 1 | S. cerevisiae deletion strains, locus YPL256C, strain CLN2, active compounds read low 1.01 | S. cerevisiae deletion strains, locus YPR119W, strain clb2, active compounds read low 1.02 | S. cerevisiae deletion strains, locus YPR141C, strain kar3, active compounds read low 1.03 | S. cerevisiae deletion strains, locus YPR163C, strain tif3, active compounds read low 1.02 | S. cerevisiae deletion strains, locus YPR167C, strain met16, active compounds read low 1.03 | S. cerevisiae deletion strains, strain wtn01, active compounds read low 1.02 | S. cerevisiae strains, strain wild type, active compounds read low 1.01
